We go through 9 compounds from PubChem BioAssay.

Calls of active or inactive are those of the source.

A short description of experiment [1]: binders of probe aFSTL3 on microarray, primary screen, stem cell growth factor project, biochemical, small-molecule microarray, fluorescence 635/667 (AID 1064).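 Also: measures binding of the biotinylated anti-FSTL3 antibody to printed compounds.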 The following applies: higher = more signal.
The nature of experiment [2]: binders from COS7 lysate, DM2A8 probe, primary screen, torsin A project, cell lysate, small-molecule microarray, fluorescence 635/667 (AID 1065). The note with it: higher = more signal, COS7 lysate expressing mutant human TOR1A.
Experiment [3] is described as follows: binders of probe aFGF2 on microarray, primary screen, stem cell growth factor project, biochemical, small-molecule microarray, fluorescence 635/667 (AID 1067).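 Also: measures binding of biotinylated aFGF2 protein to printed compounds on slides; z-score merges feature fluorescence and signal-to-noise across triplicate slides.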 The note with it: higher = more signal.
A short description of experiment [4]: binders of probe aFGF10 on microarray, primary screen, stem cell growth factor project, biochemical, small-molecule microarray, fluorescence 635/667 (AID 1071).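 Also: score merges 667 nm spot intensity and signal to noise from triplicate slides.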 The note with it: higher = more signal.
Experiment [5] deals with Neurogenic locus notch homolog protein 2 (Homo sapiens) (UniProt Q04721). Nature of the experiment: Notch2 binders on small-molecule microarrays, primary screen, biochemical, small-molecule microarray, 635 nm fluorescence, stem cell growth factors (AID 1073). The following applies: Notch2 binding, higher = more signal.
Sequence of Neurogenic locus notch homolog protein 2 (Homo sapiens) (Q04721 whole entry, looked up, canonical isoform): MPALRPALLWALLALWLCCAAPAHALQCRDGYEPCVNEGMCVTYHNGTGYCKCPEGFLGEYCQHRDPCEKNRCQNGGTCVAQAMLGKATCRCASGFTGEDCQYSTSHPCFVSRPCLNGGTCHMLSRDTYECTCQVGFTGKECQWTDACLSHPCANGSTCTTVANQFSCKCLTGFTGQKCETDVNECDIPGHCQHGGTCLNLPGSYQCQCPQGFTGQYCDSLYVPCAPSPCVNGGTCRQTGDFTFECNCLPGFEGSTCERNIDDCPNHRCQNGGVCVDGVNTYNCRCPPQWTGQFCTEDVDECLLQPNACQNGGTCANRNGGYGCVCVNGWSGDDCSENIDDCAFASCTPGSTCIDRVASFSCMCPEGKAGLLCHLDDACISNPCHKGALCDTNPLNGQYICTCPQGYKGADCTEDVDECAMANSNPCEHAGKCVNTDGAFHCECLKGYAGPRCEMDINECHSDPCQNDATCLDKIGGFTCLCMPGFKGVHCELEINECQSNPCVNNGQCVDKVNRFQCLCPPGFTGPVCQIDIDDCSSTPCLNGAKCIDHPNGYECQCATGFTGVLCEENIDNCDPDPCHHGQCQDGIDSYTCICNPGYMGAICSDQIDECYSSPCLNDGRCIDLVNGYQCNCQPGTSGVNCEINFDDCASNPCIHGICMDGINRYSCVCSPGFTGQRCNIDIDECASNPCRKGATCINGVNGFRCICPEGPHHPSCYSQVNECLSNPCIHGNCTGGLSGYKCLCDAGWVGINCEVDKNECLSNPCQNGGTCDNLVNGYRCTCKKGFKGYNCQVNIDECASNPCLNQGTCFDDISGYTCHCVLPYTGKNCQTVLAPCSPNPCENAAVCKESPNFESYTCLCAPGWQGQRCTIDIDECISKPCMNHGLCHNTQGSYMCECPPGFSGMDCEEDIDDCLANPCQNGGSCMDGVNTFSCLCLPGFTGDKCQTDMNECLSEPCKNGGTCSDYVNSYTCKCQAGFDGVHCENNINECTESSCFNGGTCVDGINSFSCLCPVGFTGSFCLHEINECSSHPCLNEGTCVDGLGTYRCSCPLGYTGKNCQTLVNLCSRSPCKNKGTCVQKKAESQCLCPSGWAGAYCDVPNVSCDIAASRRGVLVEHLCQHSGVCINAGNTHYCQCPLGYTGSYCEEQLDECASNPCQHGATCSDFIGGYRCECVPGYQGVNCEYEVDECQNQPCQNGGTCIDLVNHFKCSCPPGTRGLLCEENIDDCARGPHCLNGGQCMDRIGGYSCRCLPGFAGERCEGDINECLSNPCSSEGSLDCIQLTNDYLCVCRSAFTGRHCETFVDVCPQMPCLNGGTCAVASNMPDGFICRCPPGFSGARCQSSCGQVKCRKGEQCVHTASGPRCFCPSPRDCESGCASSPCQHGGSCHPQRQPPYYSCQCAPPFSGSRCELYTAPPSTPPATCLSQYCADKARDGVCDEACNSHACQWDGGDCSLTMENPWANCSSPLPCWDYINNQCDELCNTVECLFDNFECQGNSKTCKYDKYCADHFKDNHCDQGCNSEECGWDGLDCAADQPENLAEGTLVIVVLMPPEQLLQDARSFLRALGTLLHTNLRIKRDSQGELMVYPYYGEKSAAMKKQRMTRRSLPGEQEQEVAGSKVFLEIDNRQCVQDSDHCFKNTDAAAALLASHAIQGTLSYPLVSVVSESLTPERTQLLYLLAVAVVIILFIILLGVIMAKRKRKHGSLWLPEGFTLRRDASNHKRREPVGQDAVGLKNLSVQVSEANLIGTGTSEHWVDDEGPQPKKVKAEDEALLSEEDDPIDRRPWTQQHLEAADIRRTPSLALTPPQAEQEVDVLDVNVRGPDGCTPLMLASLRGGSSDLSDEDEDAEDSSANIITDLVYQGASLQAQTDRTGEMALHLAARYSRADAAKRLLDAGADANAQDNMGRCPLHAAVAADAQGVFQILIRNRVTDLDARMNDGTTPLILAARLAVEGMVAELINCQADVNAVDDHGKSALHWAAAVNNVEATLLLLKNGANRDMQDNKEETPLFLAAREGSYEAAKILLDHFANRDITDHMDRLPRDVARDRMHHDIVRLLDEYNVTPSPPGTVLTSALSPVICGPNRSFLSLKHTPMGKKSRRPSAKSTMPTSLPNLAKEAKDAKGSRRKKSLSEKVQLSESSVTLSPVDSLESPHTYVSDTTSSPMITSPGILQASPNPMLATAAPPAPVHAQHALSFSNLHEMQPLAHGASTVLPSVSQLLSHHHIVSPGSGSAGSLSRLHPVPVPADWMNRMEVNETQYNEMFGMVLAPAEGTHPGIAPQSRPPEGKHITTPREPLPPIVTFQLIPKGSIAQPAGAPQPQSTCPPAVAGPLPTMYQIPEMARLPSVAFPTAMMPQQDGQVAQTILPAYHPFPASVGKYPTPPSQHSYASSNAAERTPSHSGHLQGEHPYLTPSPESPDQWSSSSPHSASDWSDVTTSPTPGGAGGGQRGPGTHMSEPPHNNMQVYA
Experiment [6] has as its target Pro-neuregulin-1, membrane-bound isoform (Homo sapiens) (UniProt Q02297). Nature of the experiment: NRG1 binders on small-molecule microarrays, primary screen, psychiatric disease protein project, biochemical, small-molecule microarray, fluorescence 635/667 (AID 1075).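 Also: score combines 667 nm spot fluorescence with signal to noise.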 The note with it: NRG1 binding, 635 nm fluorescence, higher = more signal.
For experiment [7], the system named is Neuregulin-1 EGF-like domain. Briefly: binders of neuregulin-1 EGF-like domain, primary screen, biochemical, small-molecule microarray, 635 nm fluorescence (AID 1081).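 Also: binding of the protein to compounds printed on small-molecule microarray slides.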 The following applies: small-molecule microarray binding, higher = more signal.
The nature of experiment [8]: FRG1 promoter luciferase signal modulators, primary screen, FRG1 inhibition for FSHD, cell-based, C2C12 myotubes, firefly/Renilla luciferase, luminescence (AID 1084). The following applies: higher = more signal, called active from +8 up or from −8 down.
A short description of experiment [9]: binders of probe aFST on microarray, primary screen, stem cell growth factor project, biochemical, small-molecule microarray, fluorescence 635/667 (AID 1086).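 Also: score merges 667 nm fluorescence with signal-to-noise of each printed compound spot.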 The following applies: higher = more signal.
Experiment [10] can be described thus: binders of probe aHhip on microarray, primary screen, stem cell growth factor project, biochemical, small-molecule microarray, fluorescence 635/667 (AID 1087).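 Also: score merges spot fluorescence at 667nm with spot signal to noise ratio.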 The following applies: higher = more signal.
Experiment [11] relates to PRMT1 (protein arginine N-methyltransferase 1). Nature of the experiment: PRMT1 binders on small-molecule microarrays, primary screen, biochemical, small-molecule microarray, 635 nm fluorescence (AID 1088).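 Also: binding of Prmt1 protein to compounds spotted on small-molecule microarray slides.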 The note with it: small-molecule microarray binding, higher = more signal.
Experiment [12] can be described thus: yeast growth modulation, basal conditions, primary screen, YJM789 clinical isolate, OD600, 24 h (AID 1089).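 Also: growth of clinical yeast isolate S. cerevisiae YJM 789 seeded 1000 cells per well; test concentration not given here.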 The note with it: S. cerevisiae YJM789 growth, higher = more signal, called active from +8 up or from −8 down.
Experiment [13] in a line: fission yeast growth modulation, primary screen, strain 972, OD600, 24 h, no modulator (AID 1090).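 Also: basal condition with compound alone and no growth modifier present; test concentration not given here.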 The note with it: S. pombe 972 growth, higher = more signal, called active from +8 up or from −8 down.
The nature of experiment [14]: S. cerevisiae growth modulation with rapamycin, primary screen, strain BY4716, OD600, 96 h (AID 1091). Also: test concentration not given here. The following applies: higher = more signal, called active from +8 up or from −8 down.
Experiment [15] deals with Torsin-1A-interacting protein 2 (Homo sapiens) (UniProt Q8NFQ8). Briefly: LULL1 binders on small-molecule microarray, primary screen, cell lysate, human LULL1 lysate, 635/667 nm fluorescence (AID 1092).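 Also: probe is lysate of COS7 cells overexpressing human LULL1; score merges per-feature 667 nm fluorescence with signal-to-noise.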 The following applies: hLULL1 lysate binding, 635 nm fluorescence, higher = more signal.
Sequence of Torsin-1A-interacting protein 2 (Homo sapiens) (Q8NFQ8 whole entry, looked up): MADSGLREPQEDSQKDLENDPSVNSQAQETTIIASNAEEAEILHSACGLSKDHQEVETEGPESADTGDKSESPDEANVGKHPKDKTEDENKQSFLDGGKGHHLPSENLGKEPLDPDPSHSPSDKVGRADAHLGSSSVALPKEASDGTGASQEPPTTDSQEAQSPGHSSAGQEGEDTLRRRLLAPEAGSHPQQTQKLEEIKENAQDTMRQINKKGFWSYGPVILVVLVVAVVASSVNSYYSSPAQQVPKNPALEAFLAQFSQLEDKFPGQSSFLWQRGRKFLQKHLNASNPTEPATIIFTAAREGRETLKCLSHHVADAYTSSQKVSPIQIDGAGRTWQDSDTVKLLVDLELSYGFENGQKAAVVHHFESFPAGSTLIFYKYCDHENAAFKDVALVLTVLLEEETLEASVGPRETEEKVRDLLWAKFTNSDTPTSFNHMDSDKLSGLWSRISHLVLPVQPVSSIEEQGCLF
Experiment [16] can be described thus: E. coli growth modulation, two-sided OD650, primary screen, E. coli filamentation project, strain DRC41, 24 h (AID 1093).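 Also: MC1000 strain lacking acrAB efflux and sulA so SOS filamentation is blocked; test concentration not given here.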 The following applies: OD650, 24 h, higher = more signal, called active from +8 up or from −8 down.
A short description of experiment [17]: small-molecule microarray binders of probe aLefty2, primary screen, biochemical, biotinylated probe, 635/667 nm fluorescence (AID 1094).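 Also: score merges spot fluorescence near 667 nm with spot signal-to-noise ratio.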 The note with it: higher = more signal.
The subject of experiment [18] is Noggin (protein binding on small-molecule microarray). Nature of the experiment: Noggin binders on small-molecule microarray, primary screen, biochemical, 635/667 nm fluorescence (AID 1095).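 Also: score merges 667 nm feature fluorescence with signal to noise over triplicate slides.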 The following applies: 635 nm fluorescence, higher = more signal.
Experiment [19] addresses Neurogenic locus notch homolog protein 3 (Homo sapiens) (UniProt Q9UM47). Nature of the experiment: NOTCH3 binders on small-molecule microarray, primary screen, biochemical, 635/667 nm fluorescence (AID 1096). The following applies: NOTCH3 binding, 635 nm fluorescence, higher = more signal.
The nature of experiment [20]: small-molecule microarray binders of probe aEGFR, primary screen, biochemical, biotinylated probe, 635/667 nm fluorescence (AID 1097).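 Also: probe is a biotinylated anti-EGFR antibody binding compounds printed on slides; score combines fluorescence near 667 nm and signal to noise of each spot.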 The note with it: higher = more signal.

Sequence of Pro-neuregulin-1, membrane-bound isoform (Homo sapiens) (Q02297 whole entry, looked up, the tested form may be a part, canonical isoform): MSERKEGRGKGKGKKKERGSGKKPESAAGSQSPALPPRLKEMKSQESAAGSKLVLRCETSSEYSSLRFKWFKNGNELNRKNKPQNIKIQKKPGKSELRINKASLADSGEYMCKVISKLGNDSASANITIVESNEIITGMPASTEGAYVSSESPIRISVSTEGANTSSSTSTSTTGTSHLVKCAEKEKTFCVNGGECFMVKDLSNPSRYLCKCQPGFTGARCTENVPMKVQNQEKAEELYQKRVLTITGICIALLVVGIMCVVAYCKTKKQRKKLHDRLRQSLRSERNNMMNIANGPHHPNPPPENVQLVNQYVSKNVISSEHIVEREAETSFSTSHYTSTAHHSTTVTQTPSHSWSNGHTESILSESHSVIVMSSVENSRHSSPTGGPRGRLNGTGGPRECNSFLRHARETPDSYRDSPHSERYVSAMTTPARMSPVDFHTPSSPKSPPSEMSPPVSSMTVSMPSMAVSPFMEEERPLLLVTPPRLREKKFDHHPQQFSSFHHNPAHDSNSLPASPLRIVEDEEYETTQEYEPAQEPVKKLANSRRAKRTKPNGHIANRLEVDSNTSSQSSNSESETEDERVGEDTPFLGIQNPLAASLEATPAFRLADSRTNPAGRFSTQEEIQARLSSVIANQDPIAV

In the case of `CN(C)C(=O)[C@@]1(Cc2ccccc2N=[N+]=[N-])N=C(c2ccc(OCCCO)cc2)O[C@H]1c1ccccc1N=[N+]=[N-]`, the composite z-score in experiment [1] stood at 0.982; in [2] it was 1.2; in experiment [3], 0.125; in experiment [4], 0.765; in [5], 1.51; in experiment [6], 1.46. Further, the composite z-score in [7] came to 0.73; in experiment [9] it was 1.53; in experiment [10], 0.28; in [11] it was 1.56; in experiment [15] it was 2.87; in experiment [17], 0.505. The composite z-score amounted to 0.126 in experiment [18], 1.06 in experiment [19] and 0.387 in experiment [20]. Also, the z-score in experiment [8] was -0.325 (inactive); in experiment [12] it was 0.506 (inactive); in experiment [13], -2.68 (inactive); in [14], 3.01 (inactive); in [16], 0.239 (inactive).

As for `CC(C)CCC[C@@H](C)[C@H]1CC[C@@]2(C)C3=C(CC[C@]12C)[C@@]1(C)CC[C@H](OC(=O)C(C)(C)C)C(C)(C)C1CC3` (stereo not given in full), the composite z-score in [1] is -0.441; in experiment [2], 0.39; in [3], -0.0609; in [4], 0.298; in experiment [5], 0.575; in [6], -0.036. Besides, the composite z-score was 0.307 in experiment [7]; 0.0166 in [9]; -0.0296 in experiment [10]; 0.475 in experiment [11]; 0.0236 in experiment [15]; -0.212 in experiment [17]. The composite z-score was 0.57 in experiment [18], 0.571 in experiment [19] and -0.0549 in experiment [20]. Besides, the z-score in [8] was -0.987 (inactive); in [12], -3.55 (inactive); in experiment [13], -2.59 (inactive); in experiment [14] it was -2.18 (inactive); in [16] it was 0.768 (inactive).

Turning to `CCCC[C@@H](O)C1=C(COc2ccccc2)Cn2c(=O)n(-c3ccccc3)c(=O)n2[C@H]1CO`, the composite z-score was -0.353 in experiment [1]; -0.0302 in [2]; -0.118 in experiment [3]; 0.0467 in experiment [4]; -0.239 in [5]; -0.21 in experiment [6]. Besides, the composite z-score in [7] was -0.851; in [9] it was -0.512; in experiment [10], 0.0274; in experiment [11] it was 0.0063; in [15], 0.94; in [17], -0.285. Also, the composite z-score in experiment [18] is -0.376; in [19] it was -0.88; in experiment [20], -0.229. For the same compound, the z-score in experiment [8] was -1.83 (inactive); in experiment [12], -2.31 (inactive); in experiment [13], -1.82 (inactive); in experiment [14], -1.17 (inactive); in [16] it was 1.87 (inactive).

On to `COCC(=C=CC[C@@H](O)c1ccccc1OCCO)C[C@@H](O)c1ccccn1`, for which the composite z-score is -0.304 in [1]; 0.663 in experiment [2]; -0.0775 in experiment [3]; 0.159 in experiment [4]; 0.12 in experiment [5]; 1.21 in experiment [6]. Further, the composite z-score was 1.2 in experiment [7]; -0.0376 in [9]; 0.0156 in experiment [10]; 1.29 in experiment [11]; 2.97 in experiment [15]; -0.0825 in [17]. The results for the composite z-score in experiment [18], in experiment [19] and in [20] were 0.416, 0.88 and -0.0512, respectively. For the same compound, the z-score was -0.0964 (inactive) in experiment [8]; -0.108 (inactive) in [12]; -1.4 (inactive) in [13]; -0.856 (inactive) in experiment [14]; -0.224 (inactive) in experiment [16].

As for `C=CCNC(=O)[C@H]1[C@@H]2C(=O)O[C@@H](c3ccccc3)[C@@H](c3ccccc3)N2[C@@H](c2ccc(OCCO)cc2)[C@]12C(=O)N(C(=O)OCCOC)c1ccc(C#CC3=CCCCC3)cc12`, the composite z-score in experiment [1] is -0.0822; in experiment [2] it was 0.967; in experiment [3] it was -0.0711; in experiment [4], 1.13; in experiment [5] it was 0.844; in experiment [6], 1.43. Further, the composite z-score in [7] was 1.28; in experiment [9], 0.344; in [10] it was -0.0296; in experiment [11], 1.55; in experiment [15] it was 2.76; in experiment [17], -0.0477. Besides, the composite z-score in experiment [18] was 0.826; in experiment [19], 1.09; in experiment [20], -0.0237. The z-score in [8] is -0.974 (inactive); in experiment [12], 0.573 (inactive); in experiment [13], 0.656 (inactive); in experiment [14], 2.97 (inactive); in experiment [16], 1.89 (inactive).

For the compound `Cc1ccc(F)cc1S(=O)(=O)N[C@@H]1CCN(C(=O)c2ccc(OC(C)C)cc2)C1`, the composite z-score was -0.473 in [1]; -0.414 in experiment [2]; -0.131 in experiment [3]; 0.859 in experiment [4]; 0.957 in experiment [5]; -0.129 in experiment [6]. Besides, the composite z-score in experiment [7] was 0.602; in experiment [9] it was 0.475; in [10], -0.258; in [11], 0.981; in [15], 1.03; in experiment [17], 0.0563. In addition, the values for the composite z-score in [18], in [19] and in [20] were 0.805, 1.13 and 0.0225, respectively. Moreover, the z-score in experiment [8] was -3.78 (inactive); in experiment [12], -0.654 (inactive); in experiment [13], -0.709 (inactive); in experiment [14], -0.966 (inactive); in experiment [16] it was 0.845 (inactive).

For the compound `CCOc1cc(C(O)C2C=CC3C(=O)NC(=O)C3N2Nc2ccccn2)ccc1O` (stereo not given), the composite z-score in experiment [1] is -0.373; in [2], 0.123; in experiment [3], -0.0094; in [4] it was 0.458; in experiment [5] it was 0.257; in [6], 0.18. Besides, the composite z-score is 0.117 in experiment [7]; 0.0771 in experiment [9]; -0.132 in experiment [10]; -0.0438 in experiment [11]; 0.394 in experiment [15]; -0.0708 in [17]. Besides, the composite z-score in [18] was 0.195; in [19] it was 0.0082; in [20], -0.0947. Also, the z-score in experiment [8] was -0.027 (inactive); in [12], 0.128 (inactive); in experiment [13] it was 1.33 (inactive); in [14] it was -0.0339 (inactive); in [16], -0.977 (inactive).

For `COC(=O)[C@@]1(Cc2ccc(F)cc2)[C@H]2c3cc(C(=O)N(C)C)n(Cc4ccc(C)c(F)c4F)c3C[C@H]2CN1C(=O)c1ccccc1`, the composite z-score came out at 0.896 in [1]; 0.0685 in [2]; 0.0697 in experiment [3]; 0.795 in [4]; 1.62 in experiment [5]; 1.71 in experiment [6]. Moreover, the composite z-score in [7] was 1.36; in experiment [9], 0.758; in [10] it was 0.177; in [11], -0.495; in experiment [15], 3.18; in [17], 0.439. The values for the composite z-score in [18], in experiment [19] and in experiment [20] were -0.724, 0.876 and 0.856, respectively. For the same compound, the z-score in experiment [8] was 0.55 (inactive); in [12], 0.28 (inactive); in experiment [13] it was 1.18 (inactive); in experiment [14] it was 0.934 (inactive); in [16], 0.583 (inactive).

For the compound `COc1ccc(C(=O)Nc2ccc3c(c2)[C@]2(O[C@@H](CCO)[C@H]([Si](C)(C)c4ccc(OC)cc4)[C@H]2C)C(=O)N3Cc2ccccc2)cc1`, the composite z-score in experiment [1] was 0.0295; in experiment [2], 0.203; in [3], -0.155; in experiment [4], -0.0615; in experiment [5] it was 0.0879; in experiment [6], 0.725. In addition, the composite z-score is 0.913 in experiment [7]; -0.0897 in [9]; -0.0237 in experiment [10]; 1.3 in experiment [11]; 0.468 in [15]; -0.175 in experiment [17]. Besides, the results for the composite z-score in experiment [18], in experiment [19] and in [20] were 0.78, 0.163 and -0.107, respectively. In addition, the z-score was -3.63 (inactive) in [8]; 0.122 (inactive) in experiment [12]; -3.28 (inactive) in [13]; 3.8 (inactive) in [14]; 1.11 (inactive) in experiment [16].
